Results published in PubChem BioAssay AID743096 (Vanderbilt Specialized Chemistry Center, 2013).
Activity calls are given as the source filed them.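 How the source made its calls: active means calcium signal above 60% of the top acetylcholine response at human muscarinic M5 receptors, as a positive modulator; inactive means the rest.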

Molecular target: Muscarinic acetylcholine receptor M2 (Homo sapiens) (UniProt P08172)
Assay: M2 receptor positive allosteric modulation, selectivity assay for M5 PAM discovery project, cell-based, human M2 (AID 743096)

Sequence of Muscarinic acetylcholine receptor M2 (Homo sapiens) (P08172 whole entry, looked up): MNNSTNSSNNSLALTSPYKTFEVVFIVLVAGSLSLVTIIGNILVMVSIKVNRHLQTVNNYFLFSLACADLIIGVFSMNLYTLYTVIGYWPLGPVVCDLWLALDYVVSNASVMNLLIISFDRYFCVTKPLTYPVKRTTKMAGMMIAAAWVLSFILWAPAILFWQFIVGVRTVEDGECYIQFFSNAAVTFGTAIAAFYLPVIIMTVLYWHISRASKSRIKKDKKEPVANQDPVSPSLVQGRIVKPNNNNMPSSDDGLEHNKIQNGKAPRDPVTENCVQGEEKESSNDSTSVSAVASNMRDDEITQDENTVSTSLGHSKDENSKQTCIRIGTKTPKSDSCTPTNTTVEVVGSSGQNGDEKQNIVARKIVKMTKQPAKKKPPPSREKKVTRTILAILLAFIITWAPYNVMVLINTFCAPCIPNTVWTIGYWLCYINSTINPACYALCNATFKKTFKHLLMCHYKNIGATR

`CCN(C(=O)C1CCN(S(=O)(=O)c2ccc(OC)cc2)CC1)[C@H](C)c1ccccc1` was tested, and the outcome was “inactive”.

In the case of `CCN(Cc1ccccc1Cl)C(=O)C1CCN(S(=O)(=O)c2ccc3[nH]ncc3c2)CC1`, the outcome is reported as “inactive”.

In the case of `CCN(Cc1ccccc1C(F)(F)F)C(=O)C1CCN(S(=O)(=O)c2ccc3[nH]ncc3c2)CC1`, the outcome is reported as “inactive”.

`CCN(C(=O)C1CCN(S(=O)(=O)c2ccc3[nH]ncc3c2)CC1)[C@H](C)c1ccccc1` was tested, and the outcome was “inactive”.

`CCN(Cc1ccccc1)C(=O)C1CCN(S(=O)(=O)c2ccc3c(c2)OCCO3)CC1` was tested, and the outcome was “inactive”.

`CCN(Cc1ccccc1)C(=O)C1CCN(S(=O)(=O)c2ccc(OC)cc2)CC1` was tested, and the outcome was “inactive”.
